Measured values from PubChem BioAssay (NCATS).
Records with an inconclusive call do not appear. Where a call stands in place of a potency, no number is given. A structure can be active in one record and inactive in another. Calls of active or inactive are those of the source. Unless noted, the call rests on the fitted dose curve; in most records, active means well fitted curve in the direction sought with a large enough effect; inconclusive means small, poorly fitted or top-dose-only effect, or another doubt; inactive means no such curve, though single readings can be large; an effect the other way counts as inactive or inconclusive.

Experiments:
[1] = Quantitative high throughput screen for delayed death inhibitors of the malarial parasite plastid, 48 hour incubation (AID 488752); further: nearly all actives have a fitted effect of over 65% in size; further: potency means the concentration at half of the fitted maximal effect
In short: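 Readout is firefly luciferase luminescence from a reporter integrated into the parasite genome, with lower signal taken as inhibited growth. Infected red cells (0.1% parasitemia, 2% hematocrit final) are cultured with compound for one 48 h cycle at 37 C.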

[2] = molecular target: Thioredoxin reductase 1, cytoplasmic (Rattus norvegicus) (UniProt O89049); assay: qHTS Assay for Substrates of Mammalian Selenoprotein Thioredoxin Reductase 1 (TrxR1) (AID 488772);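 further: NADPH fluorescence in the first read after selenite addition and not the 8 min delta; series mostly up to about 57 µM; a drop in NADPH fluorescence below the no-compound background marks a TrxR1 substrate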
In short: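 Quantitative HTS in Tris-HCl buffer at pH 7.5 with EDTA and Tween-20, using rat TrxR1, 400 uM NADPH and 400 uM selenite (final). A fall in initial NADPH fluorescence relative to background marked substrate behaviour.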

[3] = molecular target: Thioredoxin reductase 1, cytoplasmic (Rattus norvegicus) (UniProt O89049); assay: qHTS Assay for Inhibitors of Mammalian Selenoprotein Thioredoxin Reductase 1 (TrxR1) (AID 488773); conditions: Potency: inhibition;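 further: drop in NADPH fluorescence over an 8 min run after selenite addition; series mostly up to about 57 µM; nearly all actives have a fitted effect of over 40% in size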
In short: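 Steps: enzyme (90 nM) plus NADPH (400 uM final), 5 min at ~22 deg C; compound added, 15 min; selenite (400 uM final) added; fluorescence followed for 8 min. Concentration-response curves derived from the normalized delta values.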

[4] = molecular target: Flap endonuclease 1 (Homo sapiens) (UniProt P39748); assay: qHTS Validation Assay for the Inhibitors of Human Flap endonuclease 1 (FEN1) (AID 488816); further: potency means the concentration at half of the fitted maximal effect
In short: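 Readings taken at 0 and 15 min after starting the reaction with 50 nM (final) substrate supplied the signal. Compounds had first sat with 10 nM FEN1 reagent for 15 min at room temperature. Values come from Hill-equation concentration-response fits.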

[5] = molecular target: M-phase phosphoprotein 8 (Homo sapiens) (UniProt Q99549); assay: qHTS Validation Assay for Inhibitors for MPP8 Chromodomain Interactions with Methylated Histone Tails (AID 488949); further: nearly all actives have a fitted effect of over 55% in size; further: potency means the concentration at half of the fitted maximal effect
In short: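 MPP8 (50 nM) was pre-bound to 50 nM biotinylated H3(1-18)K9me3 peptide in PBS pH 7.4 with 0.01% Tween-20. Compounds were then added for 30 min at room temperature, and complex disruption was read by AlphaScreen with streptavidin donor and nickel-chelate acceptor beads.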

[6] = molecular target: Chromobox protein homolog 1 (Homo sapiens) (UniProt P83916); assay: qHTS Validation Assay for Inhibitors of HP1-beta Chromodomain Interactions with Methylated Histone Tails (AID 488953); further: nearly all actives have a fitted effect of over 50% in size; further: potency means the concentration at half of the fitted maximal effect
In short: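 50 nM HP1-beta + 50 nM biotin-H3(1-18)K9me3, PBS pH 7.4, 0.01% Tween-20, 30 min RT; compound added, 30 min RT; AlphaScreen beads 10 ug/mL final, 30 min dark; luminescence read.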

[7] = molecular target: Methanococcus maripaludis chaperonin (MmCpn) (UniProt Q6LX38); assay: High-Throughput Screening for Modulators of Cytosolic Chaperonin Activity: MmCpn Primary Screen (AID 488978);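 further: 50 nM MmCpn enzyme hydrolysing 30 µM ATP at 37 °C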
In short: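 MmCpn at 50 nM final was preincubated 5 min at RT with compound. ATP was then added at 30 uM final for 10 min at 37 C. ADP formed was detected by Transcreener HTRF (665/590 nm).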

[8] = molecular target: Transient receptor potential cation channel subfamily V member 1 (Homo sapiens) (UniProt Q8NER1); assay: HTS Assay for Compounds that Act as Enhancers of the Vanilloid Receptor 1 (AID 488979)
In short: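 Calcium influx kinetics via Fluo-8 (480/520 nm) in TRPV1-expressing cells, 2000/well cultured overnight at 35.5C. Compound-alone read 3 min (agonist phase), followed by EC20 capsaicin challenge for 2 min (enhancer phase).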

[9] = molecular target: Thyrotropin receptor (Homo sapiens) (UniProt P16473); assay: qHTS Assay for Antagonists of the Thyroid Stimulating Hormone Receptor (AID 488980); further: series mostly up to about 58 µM
In short: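 TSHR-transfected HEK293 cells (2000/well) in HEPES-buffered HBSS with 70 uM RO 20-1724 were stimulated with 4 nM TSH (EC80, final) in the presence of compound. cAMP was measured by HTRF competition after lysis and 30 min at RT.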

[10] = molecular target: D(1A) dopamine receptor (Homo sapiens) (UniProt P21728); assay: HTS Assay for Allosteric Agonists of the Human D1 Dopamine Receptor: Primary Screen for Agonists (AID 488981); further: potency means the concentration at half of the fitted maximal effect
In short: (§1)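 Calcium flux in an inducible, force-coupled HEK293 Trex D1 line (overnight at 30 C): agonist mode is the 180 s kinetic read after compound; potentiator mode is the following 180 s read after dopamine at EC20.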

[11] = molecular target: D(1A) dopamine receptor (Homo sapiens) (UniProt P21728); assay: HTS Assay for Allosteric Agonists of the Human D1 Dopamine Receptor: Primary Screen for Antagonists (AID 488983);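 further: calcium flux response to an EC80 dopamine challenge measured with no-wash dye; nearly all actives have a fitted effect of over 65% in size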; further: potency means the concentration at half of the fitted maximal effect
In short: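 Cells are induced with tetracycline and incubated overnight at 30 C, then loaded with calcium dye for 30 to 90 minutes at room temperature. Compound addition is followed by a 180 s read, then an EC80 dopamine addition and another 180 s read.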

[12] = Validation screen for small molecules that induce genotoxicity in human embryonic kidney (HEK293T) cells expressing luciferase-tagged ELG1 (AID 493106)
In short: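 Luminescence from an ELG1-luciferase fusion serves as the read-out, rising when genetic stress elevates ELG1 protein. HEK293T reporter cells (2,000 per well) received 23 nL compound, incubated 16 hr at 37 °C, then ONE-Glo for 30 min at room temperature.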

[13] = molecular target: Thyrotropin-releasing hormone receptor (Homo sapiens) (UniProt P34981); assay: qHTS for Small Molecule Agonists and Allosteric Enhancers of Human TRH Receptor: Validation Screen for Agonists (AID 493127;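 active means calcium activation more than 3 SD above the typical response in the agonist read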;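 further: intracellular calcium rise by fluo-8 fluorescence before TRH EC20 addition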); conditions: TRH receptor agonist cell assay; at 2 µM; stronger effect = higher value
In short: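 Cells 2000/well, 10% FCS, 18 h 33.5C/5% CO2 → fluo-8 Ca dye, RT 30 min–1.5 h → FDSS baseline 10 × 1 s → compound added → 230 cycles (1 s/cycle) agonist mode. TRH controls.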

[14] = Nrf2 qHTS screen for inhibitors: Validation (AID 493153; active means well fitted inhibition curve with a large enough effect in the main read-out, with a control signal flat, not every such curve was filed as active); conditions: Potency: luciferase luminescence; viability change: measured here: cytotoxicity max response
In short: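 Luminescence from an ARE-firefly luciferase reporter in A549 cells gives Nrf2 inhibition; an earlier CellTiter-Fluor fluorescent read flags cytotoxicity. Cells in 5% FBS OPTI-MEM received compound dilution series for 18-24 h at 37°C.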

[15] = qHTS for Inhibitors of Cell Surface uPA Generation: Validation Assay (AID 493164)
In short: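 RAW 264.7 cells (4000/well) were plated overnight, then exposed for 18 h at 37 C, 5% CO2 to compounds in a 7-point 1:5 titration (2.45 nM–38.3 uM final). Intracellular ATP was read by ATP-Lite luminescence.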

[16] = molecular target: Galactokinase (Homo sapiens) (UniProt P51570); assay: qHTS Validation Assay for Inhibitors of Human Galactokinase (GALK) (AID 493189)
In short: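 GALK (5 nM) with 35 uM ATP and 100 uM galactose in HEPES pH 8.0 with MgCl2, NaCl, DTT and BSA. Reaction ran 1 h at room temperature. Residual ATP read by Kinase-Glo Plus luminescence.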

[17] = molecular target: D(1A) dopamine receptor (Homo sapiens) (UniProt P21728); assay: HTS Assay for Allosteric Agonists of the Human D1 Dopamine Receptor: Primary Screen for Potentiators (AID 488982)
In short: as §1

[18] = molecular target: ATPase family AAA domain-containing protein 5 (Homo sapiens) (UniProt Q96QE3); assay: Validation screen for small molecules that inhibit ELG1-dependent DNA repair in human embryonic kidney (HEK293T) cells expressing luciferase-tagged ELG1 (AID 493107);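 further: cells co-treated with the DNA-damaging agent 5-fluorouridine alongside compound; series mostly up to about 46 µM; inhibitors lower the ELG1-luciferase luminescence signal; nearly all actives have a fitted effect of over 70% in size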
In short: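 Luminescence from ONE-Glo, developed 30 min at room temperature, served as read-out of ELG1-luciferase levels. Beforehand, reporter HEK293T cells received 5-fluorouridine plus test compound for 16 hr at 37 °C.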

[19] = molecular target: ATP-dependent 6-phosphofructokinase (Trypanosoma brucei brucei) (UniProt O15648); assay: qHTS Assay to Find Inhibitors of T. brucei phosphofructokinase: hit validation (AID 492961);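 further: luminescence reports ADP formed as PFK phosphorylates fructose-6-phosphate with ATP; series mostly up to about 51 µM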
In short: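 ADP-Glo luminescence read-out of ADP formed by 1.25 nM PFK from 0.1 mM ATP and 0.5 mM F6P (TEA pH 8.0, 45 min, RT). Compounds titrated; activity normalized to no-enzyme and full-enzyme controls.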

Sequence of ATPase family AAA domain-containing protein 5 (Homo sapiens) (Q96QE3 whole entry, looked up, the tested form may be a part): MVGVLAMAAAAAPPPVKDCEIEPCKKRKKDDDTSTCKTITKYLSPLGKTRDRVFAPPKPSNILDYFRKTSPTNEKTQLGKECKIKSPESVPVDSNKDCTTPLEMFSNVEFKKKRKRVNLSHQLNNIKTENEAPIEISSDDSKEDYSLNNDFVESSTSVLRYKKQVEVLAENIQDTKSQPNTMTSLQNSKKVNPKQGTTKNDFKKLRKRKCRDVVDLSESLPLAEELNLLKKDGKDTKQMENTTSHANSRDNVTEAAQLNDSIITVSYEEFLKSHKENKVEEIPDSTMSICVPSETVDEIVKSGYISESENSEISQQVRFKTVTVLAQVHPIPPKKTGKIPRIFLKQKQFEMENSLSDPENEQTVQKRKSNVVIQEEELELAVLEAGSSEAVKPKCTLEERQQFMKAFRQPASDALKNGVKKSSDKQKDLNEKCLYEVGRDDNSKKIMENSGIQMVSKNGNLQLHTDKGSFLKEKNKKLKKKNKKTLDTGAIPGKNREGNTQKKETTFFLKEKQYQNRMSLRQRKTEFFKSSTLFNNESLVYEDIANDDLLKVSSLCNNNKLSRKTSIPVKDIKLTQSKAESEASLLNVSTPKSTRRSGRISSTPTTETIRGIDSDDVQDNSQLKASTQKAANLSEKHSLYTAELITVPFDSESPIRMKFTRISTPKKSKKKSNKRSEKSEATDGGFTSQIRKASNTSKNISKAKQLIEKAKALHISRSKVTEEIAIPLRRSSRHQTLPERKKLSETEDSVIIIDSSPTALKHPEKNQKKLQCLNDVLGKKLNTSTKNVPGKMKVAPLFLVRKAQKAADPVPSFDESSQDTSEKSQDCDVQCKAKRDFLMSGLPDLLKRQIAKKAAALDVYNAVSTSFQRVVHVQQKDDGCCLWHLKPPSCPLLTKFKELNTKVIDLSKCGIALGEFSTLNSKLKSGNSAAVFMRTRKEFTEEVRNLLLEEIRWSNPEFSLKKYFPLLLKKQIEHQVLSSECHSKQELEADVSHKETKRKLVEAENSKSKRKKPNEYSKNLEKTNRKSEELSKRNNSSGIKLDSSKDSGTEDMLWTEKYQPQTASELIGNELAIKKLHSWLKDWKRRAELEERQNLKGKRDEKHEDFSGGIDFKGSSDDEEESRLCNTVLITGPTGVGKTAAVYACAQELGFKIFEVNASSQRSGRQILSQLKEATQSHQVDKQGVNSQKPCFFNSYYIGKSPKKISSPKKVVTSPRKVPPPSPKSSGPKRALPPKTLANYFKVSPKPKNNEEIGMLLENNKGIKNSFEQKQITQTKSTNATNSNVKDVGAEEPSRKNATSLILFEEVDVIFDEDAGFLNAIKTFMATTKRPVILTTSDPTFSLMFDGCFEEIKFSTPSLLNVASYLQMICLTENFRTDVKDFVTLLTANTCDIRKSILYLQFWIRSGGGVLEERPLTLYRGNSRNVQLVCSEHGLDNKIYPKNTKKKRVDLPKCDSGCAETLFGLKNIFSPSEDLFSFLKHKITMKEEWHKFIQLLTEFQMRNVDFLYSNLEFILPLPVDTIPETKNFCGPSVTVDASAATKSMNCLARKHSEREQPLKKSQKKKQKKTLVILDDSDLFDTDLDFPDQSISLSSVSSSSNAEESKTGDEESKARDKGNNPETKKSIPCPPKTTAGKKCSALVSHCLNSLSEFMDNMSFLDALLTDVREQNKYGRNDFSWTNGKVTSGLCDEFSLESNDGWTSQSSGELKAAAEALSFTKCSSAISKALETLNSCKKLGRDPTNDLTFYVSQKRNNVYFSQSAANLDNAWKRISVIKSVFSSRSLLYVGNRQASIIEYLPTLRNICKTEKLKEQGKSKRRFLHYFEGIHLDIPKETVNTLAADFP
Sequence of D(1A) dopamine receptor (Homo sapiens) (P21728 whole entry, looked up): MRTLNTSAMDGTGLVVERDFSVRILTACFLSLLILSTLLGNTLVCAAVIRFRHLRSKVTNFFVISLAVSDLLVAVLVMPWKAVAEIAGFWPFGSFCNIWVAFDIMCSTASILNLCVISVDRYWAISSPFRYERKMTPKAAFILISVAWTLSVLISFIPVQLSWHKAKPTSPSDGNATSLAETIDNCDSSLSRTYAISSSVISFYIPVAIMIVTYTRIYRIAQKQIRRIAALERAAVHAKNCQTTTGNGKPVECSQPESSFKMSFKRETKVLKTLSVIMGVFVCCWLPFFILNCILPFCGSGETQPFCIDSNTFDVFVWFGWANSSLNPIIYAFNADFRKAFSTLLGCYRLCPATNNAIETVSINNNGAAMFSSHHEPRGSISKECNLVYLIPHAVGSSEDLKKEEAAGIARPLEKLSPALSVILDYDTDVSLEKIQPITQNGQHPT
Sequence of Thyrotropin receptor (Homo sapiens) (P16473 whole entry, looked up): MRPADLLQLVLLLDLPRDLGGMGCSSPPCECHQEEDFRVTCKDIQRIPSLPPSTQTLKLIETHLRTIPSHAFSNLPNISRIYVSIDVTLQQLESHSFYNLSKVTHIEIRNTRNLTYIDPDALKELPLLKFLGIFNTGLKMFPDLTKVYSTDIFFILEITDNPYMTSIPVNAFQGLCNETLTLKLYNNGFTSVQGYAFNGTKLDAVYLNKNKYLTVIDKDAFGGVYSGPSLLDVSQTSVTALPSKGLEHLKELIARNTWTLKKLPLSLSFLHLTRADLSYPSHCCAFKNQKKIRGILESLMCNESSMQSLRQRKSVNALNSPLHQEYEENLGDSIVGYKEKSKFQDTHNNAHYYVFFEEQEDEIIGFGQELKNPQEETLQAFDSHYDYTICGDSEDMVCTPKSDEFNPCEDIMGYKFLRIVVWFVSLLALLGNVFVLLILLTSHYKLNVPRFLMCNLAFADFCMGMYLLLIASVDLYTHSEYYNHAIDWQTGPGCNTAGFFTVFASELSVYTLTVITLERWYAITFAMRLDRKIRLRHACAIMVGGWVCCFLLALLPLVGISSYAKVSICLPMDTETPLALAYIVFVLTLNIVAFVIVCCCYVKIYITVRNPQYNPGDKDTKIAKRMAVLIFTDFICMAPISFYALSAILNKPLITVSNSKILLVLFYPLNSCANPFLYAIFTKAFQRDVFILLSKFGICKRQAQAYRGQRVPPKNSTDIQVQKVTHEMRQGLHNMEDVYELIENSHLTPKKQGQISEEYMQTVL
Sequence of Thyrotropin-releasing hormone receptor (Homo sapiens) (P34981 whole entry, looked up): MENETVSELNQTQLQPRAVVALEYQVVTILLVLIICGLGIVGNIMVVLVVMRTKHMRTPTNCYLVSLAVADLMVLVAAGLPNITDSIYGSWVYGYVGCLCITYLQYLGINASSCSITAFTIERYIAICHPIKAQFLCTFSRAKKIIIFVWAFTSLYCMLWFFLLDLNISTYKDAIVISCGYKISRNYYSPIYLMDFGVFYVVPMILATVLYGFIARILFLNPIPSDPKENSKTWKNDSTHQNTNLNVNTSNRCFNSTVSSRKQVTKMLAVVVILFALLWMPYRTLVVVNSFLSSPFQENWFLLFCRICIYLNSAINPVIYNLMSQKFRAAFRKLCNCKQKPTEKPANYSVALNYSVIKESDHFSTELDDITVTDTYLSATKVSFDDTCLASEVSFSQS
Sequence of Thioredoxin reductase 1, cytoplasmic (Rattus norvegicus) (O89049 whole entry, looked up): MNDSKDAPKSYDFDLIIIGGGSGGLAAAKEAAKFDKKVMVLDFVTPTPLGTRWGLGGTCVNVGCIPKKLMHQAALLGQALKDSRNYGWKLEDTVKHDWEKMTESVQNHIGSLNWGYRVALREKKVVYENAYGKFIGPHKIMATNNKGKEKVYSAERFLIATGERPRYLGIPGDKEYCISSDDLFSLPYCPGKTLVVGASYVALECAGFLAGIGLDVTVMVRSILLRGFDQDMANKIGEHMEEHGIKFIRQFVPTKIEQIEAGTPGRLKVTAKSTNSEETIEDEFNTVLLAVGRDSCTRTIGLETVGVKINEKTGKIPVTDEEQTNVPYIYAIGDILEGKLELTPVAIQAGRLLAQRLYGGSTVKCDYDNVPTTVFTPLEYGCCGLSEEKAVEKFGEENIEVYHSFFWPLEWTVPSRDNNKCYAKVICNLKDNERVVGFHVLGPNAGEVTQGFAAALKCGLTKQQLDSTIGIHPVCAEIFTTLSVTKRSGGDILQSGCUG
Sequence of Transient receptor potential cation channel subfamily V member 1 (Homo sapiens) (Q8NER1 whole entry, looked up): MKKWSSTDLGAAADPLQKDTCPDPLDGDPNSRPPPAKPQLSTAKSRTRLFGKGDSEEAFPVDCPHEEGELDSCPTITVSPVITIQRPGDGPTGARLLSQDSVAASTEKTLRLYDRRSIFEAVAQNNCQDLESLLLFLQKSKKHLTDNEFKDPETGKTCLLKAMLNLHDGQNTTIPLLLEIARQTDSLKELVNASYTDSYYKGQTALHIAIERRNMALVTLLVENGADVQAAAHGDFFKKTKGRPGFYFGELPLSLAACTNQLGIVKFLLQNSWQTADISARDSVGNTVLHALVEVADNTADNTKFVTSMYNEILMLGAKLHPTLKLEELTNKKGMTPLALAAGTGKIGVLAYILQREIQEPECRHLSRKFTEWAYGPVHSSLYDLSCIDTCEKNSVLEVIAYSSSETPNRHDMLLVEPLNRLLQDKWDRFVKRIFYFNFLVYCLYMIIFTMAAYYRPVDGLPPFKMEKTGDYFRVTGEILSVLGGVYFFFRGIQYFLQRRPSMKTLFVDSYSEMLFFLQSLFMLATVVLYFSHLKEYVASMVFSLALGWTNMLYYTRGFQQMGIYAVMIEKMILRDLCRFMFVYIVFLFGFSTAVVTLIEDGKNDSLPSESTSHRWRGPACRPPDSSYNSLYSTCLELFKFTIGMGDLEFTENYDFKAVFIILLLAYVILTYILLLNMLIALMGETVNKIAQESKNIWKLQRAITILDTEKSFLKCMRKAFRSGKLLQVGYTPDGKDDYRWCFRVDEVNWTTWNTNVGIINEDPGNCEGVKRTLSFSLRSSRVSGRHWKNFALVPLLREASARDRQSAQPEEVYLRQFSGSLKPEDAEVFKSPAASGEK
Sequence of Chromobox protein homolog 1 (Homo sapiens) (P83916 whole entry, looked up): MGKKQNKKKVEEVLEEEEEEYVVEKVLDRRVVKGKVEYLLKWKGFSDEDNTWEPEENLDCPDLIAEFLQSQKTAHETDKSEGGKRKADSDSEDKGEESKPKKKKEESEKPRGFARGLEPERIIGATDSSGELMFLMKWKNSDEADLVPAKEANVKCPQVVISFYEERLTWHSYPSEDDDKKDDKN

Row | Structure (SMILES) | Potency [1] | Potency [2] | Potency [3] | Potency [4] | Potency [5] | Potency [6] | outcome [7] | outcome [8] | outcome [9] | Potency [10] | Potency [11] | Potency [12] | activation [13] | Potency [14] | viability change [14] [%] | outcome [15] | Potency [16] | Potency [17] | Potency [18] | outcome [19]
1 | O=C(O)[C@@H]1C[C@H](C(=O)O)N1 | inactive | inactive | inactive | inactive | inactive | inactive | inactive | inactive | inactive | inactive | inactive | inactive | -0.25% (inactive) | inactive | 12.1 | inactive | inactive |  |  | 
2 | O=c1[nH]c2cc(Cl)c(Cl)cc2[nH]c1=O | inactive | inactive | inactive | inactive | inactive | inactive | inactive | inactive | inactive |  | inactive |  | 0.75% (inactive) | inactive | 9.5 | inactive | inactive | inactive |  | 
3 | O=C(c1cc(O)c(O)c([N+](=O)[O-])c1)c1ccccc1F | inactive | inactive | inactive | 21.2 µM (active) |  |  | inactive | inactive | inactive | inactive | inactive | inactive |  |  |  | inactive | inactive | inactive |  | 
4 | CCCCCCCCCCCCCCCC(=O)OC(CC(=O)O)C[N+](C)(C)C (stereo not drawn) | inactive | inactive | inactive | inactive | inactive | inactive |  |  | inactive | 10 µM (active) | 5.62 µM (active) | inactive | 1.06% (inactive) | inactive | -1.76 | inactive | inactive | inactive | inactive | 
5 | NC(CCCP(=O)(O)O)C(=O)O (stereo not drawn) | inactive | inactive | inactive | inactive | inactive | inactive | inactive | inactive | inactive | inactive | inactive | inactive | 0.562% (inactive) | inactive | 3.42 | inactive | inactive |  |  | 
6 | NCCNC(=O)c1ncsc1-c1cccc(F)c1 | inactive | inactive | inactive | inactive | inactive | inactive | inactive | inactive | inactive | inactive | inactive | inactive | -2.38% (inactive) | inactive | 1.7 | inactive | inactive |  |  | 
7 | COC(=O)c1c(C)[nH]c(C)c1C(=O)c1ccccc1Cc1ccccc1 | 9.28 µM (active) | inactive | inactive | inactive | 39.8 µM (active) and inactive | 44.7 µM (active) | inactive | inactive | inactive | inactive | inactive | inactive | 7.25% (inactive) | inactive | -8.95 | inactive | inactive | inactive | inactive | 
8 | CCCCCCCCCCCCCCCCCC(=O)NCC(COP(=O)([O-])OCC[N+](C)(C)C)OCC (stereo not drawn) | inactive | inactive | inactive | inactive | inactive | inactive | inactive | inactive | inactive | 10 µM (active) | 12.6 µM (active) |  | 2.19% (inactive) | inactive | 1.48 | inactive | inactive |  |  | 
9 | COc1cc(OC)c(/C=C2/C(=O)Nc3ccccc32)c(OC)c1 | inactive | inactive | inactive | inactive |  |  | inactive | inactive | inactive | inactive | inactive |  |  |  |  | inactive | inactive | inactive |  | 
10 | N=C(N)SCCc1ccc(CCSC(=N)N)cc1 | inactive | inactive | inactive | inactive | inactive | inactive | inactive | inactive | inactive |  | inactive | inactive |  | inactive | -6.92 | inactive | inactive |  | inactive | 
11 | CCCCN1CCC(n2c(=O)[nH]c3ccccc32)CC1 | inactive | inactive | inactive | inactive | inactive |  | inactive | inactive | inactive | inactive | inactive | inactive |  | inactive | -4.5 | inactive | inactive |  | inactive | 
12 | OC[C@H]1O[C@@H](n2cnc3c(NC4CCCCC4)ncnc32)[C@H](O)[C@@H]1O | inactive | inactive | inactive | inactive | inactive | inactive |  | inactive | inactive |  | inactive | inactive | 0.562% (inactive) | inactive | 2.64 | inactive | inactive | inactive |  | 
13 | O=C(O)[C@@H]1C[C@@H](C(=O)O)N1 | inactive | inactive | inactive | inactive | inactive | inactive | inactive | inactive |  | inactive | inactive | inactive | 1.06% (inactive) | inactive | 2.33 | inactive | inactive | inactive |  | 
14 | Cc1ccccc1CNc1ncnc2c1ncn2C1OC(CO)C(O)C1O (stereo not drawn) | inactive | inactive | inactive | inactive | inactive | inactive | inactive | inactive | inactive |  | inactive |  | 1.31% (inactive) |  |  | inactive | inactive |  |  | inactive
15 | CCCCCCCCCCCCCCCCCCNC(=O)OCC(COP(=O)([O-])OCC[n+]1ccsc1)OC (stereo not drawn) | inactive | inactive | inactive | inactive | inactive | inactive | inactive | inactive | inactive | inactive | inactive | inactive | 0.875% (inactive) | inactive | 1.65 | inactive | inactive | inactive | inactive | 
16 | NCCCCCCCCCCN | inactive | inactive | inactive | inactive | inactive | inactive |  | inactive | inactive |  | inactive | inactive |  | inactive | -2.16 | inactive | inactive | inactive | inactive | 
